# Test results from PubChem BioAssay AID1159580 (chemical genetic matrix, 2015).
# In all, about 5,500 compounds went through this assay and about 2,000 (36%) were called active. Another 18% or so got no clear call; they are omitted. Some of the results follow. Values without a mark were called inactive. Rule as the data show it: active = normalized growth mostly below about 0.91 (no sharp cut-off); inconclusive = no clear call, values can overlap the other calls; inactive = mostly above about 0.92.
# Assay: chemical genetic growth profiling, strain panel (AID 1159580);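 also: tested at 20 µM; growth read once vehicle control cultures reached saturation at 30 °C; 1 = growth at the plate median or of vehicle wells; lower values mean less growth of the strain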
# Settings: S. cerevisiae deletion strains, growth OD
# [1] = locus YAR019C, strain CDC15, active compounds read low
# [2] = locus YBL105C, strain PKC1, active compounds read low
# [3] = locus YBR135W, strain CKS1, active compounds read low
# [4] = locus YBR136W, strain MEC1, active compounds read low
# [5] = locus YBR160W, strain CDC28, active compounds read low
# [6] = locus YDL017W, strain CDC7, active compounds read low
# [7] = locus YDL028C, strain MPS1, active compounds read low
# [8] = locus YDL101C, strain DUN1, active compounds read low
# [9] = locus YDL108W, strain KIN28, active compounds read low
# [10] = locus YDL132W, strain cdc53, active compounds read low
# [11] = locus YDL214C, strain PRR2, active compounds read low
# [12] = locus YDR052C, strain DBF4, active compounds read low
# [13] = locus YDR054C, strain cdc34, active compounds read low
# [14] = locus YDR226W, strain ADK1, active compounds read low
# [15] = locus YDR477W, strain SNF1, active compounds read low
# [16] = locus YER123W, strain YCK3, active compounds read low
# [17] = locus YER133W, strain GLC7, active compounds read low
# [18] = locus YFL009W, strain cdc4, active compounds read low
# [19] = locus YFL029C, strain CAK1, active compounds read low
# [20] = locus YFR003C, strain YPI1, active compounds read low
# [21] = locus YFR019W, strain FAB1, active compounds read low
# [22] = locus YFR028C, strain CDC14, active compounds read low
# [23] = locus YGR040W, strain KSS1, active compounds read low
# [24] = locus YGR052W, strain FMP48, active compounds read low
# [25] = locus YGR092W, strain DBF2, active compounds read low
# [26] = locus YHR030C, strain SLT2, active compounds read low
# [27] = locus YHR079C, strain IRE1, active compounds read low
# [28] = locus YHR082C, strain KSP1, active compounds read low
# [29] = locus YHR205W, strain SCH9, active compounds read low
# [30] = locus YIL147C, strain SLN1, active compounds read low
# [31] = locus YJL095W, strain BCK1, active compounds read low
# [32] = locus YJL128C, strain PBS2, active compounds read low
# [33] = locus YJL157C, strain FAR1, active compounds read low
# [34] = locus YJR016C, strain ILV3, active compounds read low
# [35] = locus YJR066W, strain TOR1 (second series), active compounds read low
# [36] = locus YJR066W, strain TOR1, active compounds read low
# [37] = locus YKL048C, strain ELM1, active compounds read low
# [38] = locus YKL067W, strain YNK1, active compounds read low
# [39] = locus YKL101W, strain HSL1, active compounds read low
# [40] = locus YKL193C, strain SDS22, active compounds read low
# [41] = locus YKL203C, strain TOR2, active compounds read low
# [42] = locus YLR113W, strain HOG1, active compounds read low
# [43] = locus YLR133W, strain CKI1, active compounds read low
# [44] = locus YLR403W, strain SFP1, active compounds read low
# [45] = locus YML070W, strain DAK1, active compounds read low
# [46] = locus YMR001C, strain CDC5, active compounds read low
# [47] = locus YMR205C, strain PFK2 (second series), active compounds read low
# [48] = locus YMR277W, strain FCP1, active compounds read low
# [49] = locus YNL006W, strain LST8, active compounds read low
# [50] = locus YNL020C, strain ARK1, active compounds read low
# [51] = locus YNL161W, strain CBK1, active compounds read low
# [52] = locus YNL183C, strain NPR1, active compounds read low
# [53] = locus YNL207W, strain RIO2, active compounds read low
# [54] = locus YNL222W, strain SSU72, active compounds read low
# [55] = locus YNL307C, strain MCK1 (second series), active compounds read low
# [56] = locus YOL078W, strain AVO1, active compounds read low
# [57] = locus YOL136C, strain PFK27, active compounds read low
# [58] = locus YOR061W, strain CKA2, active compounds read low
# [59] = locus YOR119C, strain RIO1, active compounds read low
# [60] = locus YOR231W, strain MKK1, active compounds read low
# [61] = locus YOR329C, strain SCD5, active compounds read low
# [62] = locus YPL031C, strain PHO85, active compounds read low
# [63] = locus YPL153C, strain RAD53, active compounds read low
# [64] = locus YPL204W, strain HRR25, active compounds read low
# [65] = locus YPL209C, strain IPL1, active compounds read low
# [66] = locus YPL256C, strain CLN2, active compounds read low
# [67] = locus YPR025C, strain CCL1, active compounds read low
# [68] = locus YPR106W, strain ISR1, active compounds read low
# [69] = locus YPR111W, strain DBF20, active compounds read low
# [70] = strain NNK1, active compounds read low
# [71] = strain TSCII, active compounds read low
compound,measurement,setting,value
Cc1onc(-c2c(Cl)cccc2Cl)c1C(=O)O/N=C(/N)Cc1ccc(C(C)(C)C)cc1,normalized growth,[1],0.991
same,normalized growth,[2],0.986
same,normalized growth,[3],0.988
same,normalized growth,[4],0.995
same,normalized growth,[5],0.983
same,normalized growth,[6],0.988
same,normalized growth,[7],0.993
same,normalized growth,[8],0.986
same,normalized growth,[9],0.989
same,normalized growth,[10],0.983
same,normalized growth,[11],0.982
same,normalized growth,[12],0.987
same,normalized growth,[13],0.989
same,normalized growth,[14],0.993
same,normalized growth,[15],1
same,normalized growth,[16],0.998
same,normalized growth,[17],0.999
same,normalized growth,[18],0.987
same,normalized growth,[19],0.986
same,normalized growth,[20],0.996
same,normalized growth,[21],0.995
same,normalized growth,[22],0.989
same,normalized growth,[23],0.999
same,normalized growth,[24],1.15
same,normalized growth,[25],0.983
same,normalized growth,[26],1.22 [resistant] (active)
same,normalized growth,[27],1.12
same,normalized growth,[28],1.16
same,normalized growth,[29],0.993
same,normalized growth,[30],0.987
same,normalized growth,[31],1.15
same,normalized growth,[32],0.953
same,normalized growth,[33],0.991
same,normalized growth,[34],0.992
same,normalized growth,[35],0.986
same,normalized growth,[36],1.17
same,normalized growth,[37],0.999
same,normalized growth,[38],1
same,normalized growth,[39],0.998
same,normalized growth,[40],0.989
same,normalized growth,[41],1.06
same,normalized growth,[42],1.08
same,normalized growth,[43],0.991
same,normalized growth,[44],0.994
same,normalized growth,[45],0.99
same,normalized growth,[46],0.989
same,normalized growth,[47],1
same,normalized growth,[48],0.994
same,normalized growth,[49],0.994
same,normalized growth,[50],1.01
same,normalized growth,[51],0.995
same,normalized growth,[52],1.14
same,normalized growth,[53],0.992
same,normalized growth,[54],0.987
same,normalized growth,[55],0.995
same,normalized growth,[56],0.985
same,normalized growth,[57],1.02
same,normalized growth,[58],1.01
same,normalized growth,[59],1.05
same,normalized growth,[60],1.08
same,normalized growth,[61],0.997
same,normalized growth,[62],1.02
same,normalized growth,[63],1
same,normalized growth,[64],1.02
same,normalized growth,[65],1
same,normalized growth,[66],1.1
same,normalized growth,[67],0.986
same,normalized growth,[68],0.994
same,normalized growth,[69],0.988
same,normalized growth,[70],0.997
same,normalized growth,[71],0.99
COc1c(Br)cc(/C(N)=N\OC(=O)c2c(-c3c(Cl)cccc3Cl)noc2C)cc1Br,normalized growth,"locus YAL013W, strain DEP1, active compounds read low",1.03
same,normalized growth,"locus YBR229C, strain ROT2, active compounds read low",1.01
same,normalized growth,[8],1
same,normalized growth,"locus YDR150W, strain NUM1, active compounds read low",1.02
same,normalized growth,"locus YEL061C, strain CIN8, active compounds read low",0.983
same,normalized growth,"locus YGR078C, strain PAC10, active compounds read low",1.02
same,normalized growth,[26],1.08
same,normalized growth,"locus YHR087W, strain rtc3, active compounds read low",1.02
same,normalized growth,"locus YJR043C, strain POL32, active compounds read low",1.01
same,normalized growth,"locus YJR075W, strain HOC1, active compounds read low",1.01
same,normalized growth,"locus YKL190W, strain CNB1, active compounds read low",1.01
same,normalized growth,"locus YLR039C, strain RIC1, active compounds read low",1.09
same,normalized growth,"locus YLR058C, strain SHM2 (second series), active compounds read low",1.01
same,normalized growth,"locus YLR085C, strain ARP6, active compounds read low",1.13
same,normalized growth,"locus YLR262C, strain YPT6, active compounds read low",1.04
same,normalized growth,"locus YML094W, strain GIM5, active compounds read low",1.04
same,normalized growth,"locus YMR219W, strain ESC1, active compounds read low",1.01
same,normalized growth,"locus YMR263W, strain SAP30, active compounds read low",1
same,normalized growth,"locus YMR307W, strain GAS1, active compounds read low",1.05
same,normalized growth,"locus YNL153C, strain GIM3, active compounds read low",0.998
same,normalized growth,"locus YNL298W, strain CLA4 (second series), active compounds read low",1.05
same,normalized growth,"locus YNL322C, strain KRE1, active compounds read low",1.01
same,normalized growth,"locus YNR030W, strain Alg12, active compounds read low",1.03
same,normalized growth,"locus YPL055C, strain LGE1, active compounds read low",1.07
same,normalized growth,"locus YPL241C, strain CIN2, active compounds read low",0.98
same,normalized growth,"locus YPR135W, strain CTF4, active compounds read low",1.17
Cc1onc(-c2c(F)cccc2Cl)c1/C(N)=N\OC(=O)c1ccc(C(C)(C)C)cc1,normalized growth,[1],0.989
same,normalized growth,[2],0.998
same,normalized growth,[3],0.985
same,normalized growth,[4],0.986
same,normalized growth,[5],0.989
same,normalized growth,[6],0.993
same,normalized growth,[7],0.985
same,normalized growth,[8],0.98
same,normalized growth,[9],0.978
same,normalized growth,[10],0.989
same,normalized growth,[11],0.971
same,normalized growth,[12],0.994
same,normalized growth,[13],1
same,normalized growth,[14],0.989
same,normalized growth,[15],0.976
same,normalized growth,[16],0.948
same,normalized growth,[17],0.967
same,normalized growth,[18],0.987
same,normalized growth,[19],1
same,normalized growth,[20],0.997
same,normalized growth,[21],0.982
same,normalized growth,[22],0.984
same,normalized growth,[23],0.975
same,normalized growth,[24],1.1
same,normalized growth,[25],1
same,normalized growth,[26],1.17 [resistant] (active)
same,normalized growth,[27],1.08
same,normalized growth,[28],1.11
same,normalized growth,[29],0.986
same,normalized growth,[30],0.981
same,normalized growth,[31],1.11
same,normalized growth,[32],0.957
same,normalized growth,[33],0.963
same,normalized growth,[34],0.982
same,normalized growth,[35],0.932
same,normalized growth,[36],1.12
same,normalized growth,[37],0.983
same,normalized growth,[38],0.994
same,normalized growth,[39],0.972
same,normalized growth,[40],0.991
same,normalized growth,[41],1.05
same,normalized growth,[42],1
same,normalized growth,[43],0.988
same,normalized growth,[44],0.968
same,normalized growth,[45],0.966
same,normalized growth,[46],0.987
same,normalized growth,[47],0.987
same,normalized growth,[48],0.992
same,normalized growth,[49],0.988
same,normalized growth,[50],0.978
same,normalized growth,[51],0.991
same,normalized growth,[52],1.11
same,normalized growth,[53],0.99
same,normalized growth,[54],0.99
same,normalized growth,[55],0.998
same,normalized growth,[56],0.982
same,normalized growth,[57],0.956
same,normalized growth,[58],0.967
same,normalized growth,[59],1.02
same,normalized growth,[60],1.05
same,normalized growth,[61],0.996
same,normalized growth,[62],0.991
same,normalized growth,[63],0.973
same,normalized growth,[64],0.979
same,normalized growth,[65],0.993
same,normalized growth,[66],1.05
same,normalized growth,[67],0.99
same,normalized growth,[68],0.988
same,normalized growth,[69],0.986
same,normalized growth,[70],0.99
same,normalized growth,[71],0.99
